HIF activator – HIF pathway transcriptional activation; U2OS HRE-luciferase reporter, luminescence; normalized: DMSO 0%, desferrioxamine 100%; activation, % at 7.5 µM (by protocol); 300,000 tested, 0.32% active; AID 1910;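 active means mean activation of at least 10% of the iron chelator positive control signal, with at least half of replicates also reaching 10%; inconclusive means mean and replicate majority disagree about reaching 10%; inactive means mean and most replicates under 10%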
Mot1-301 SUMO – inhibitors of SUMOylation pathway: yeast Mot1-301 growth rescue; AID 2716; S. cerevisiae Mot1-301 growth rescue, ATP luminescence, 38.5C; percent above DMSO median, 100 means doubled; 320,000 tested, 1% active; growth rescue, % at 18.8 µM;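 active means every valid replicate shows activation above 250% relative to neutral control wells; inactive means the rest, any valid replicate at or below 250%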;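 further: OY570 slx delta 5 strain wells were the positive control but not used for scaling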
ALR inh – inhibitors of human sulfhydryl oxidase ALR. purified ALR, DTT oxidation, H2O2 HRP-luminol luminescence. inhibition, % (concentration not given with the values). 290,000 tested, 3.8% active;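 active means mean replicate inhibition above about 79%, with every replicate also reaching it, limit read from the data; inconclusive means only one of the two criteria met; inactive means mean below limit and not every replicate reaching it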
Target sequence (P55789 whole entry, looked up): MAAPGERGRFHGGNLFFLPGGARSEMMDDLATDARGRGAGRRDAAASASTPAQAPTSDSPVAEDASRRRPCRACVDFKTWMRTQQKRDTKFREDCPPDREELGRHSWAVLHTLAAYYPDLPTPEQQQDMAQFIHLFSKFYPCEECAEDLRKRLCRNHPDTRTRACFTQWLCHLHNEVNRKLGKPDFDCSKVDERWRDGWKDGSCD
PfM18AAP inh – PfM18AAP enzyme inhibition; recombinant PfM18AAP, H-Glu-NHMec fluorogenic cleavage; inhibition, % at 7.35 µM; 290,000 tested, 1.2% active;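 active means inhibition above the campaign mean inhibition over all tested compounds plus 3 SD, cut at about 28% in these data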;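 further: 0% = plate median of test compound wells and 100% = 2 mM ZnCl2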
Starred values were filed as active, the others as inactive; ? = inconclusive; . = no result shown. A selection: hits, their analogues and other compounds. The true share with any hit is near 5.3%.

SMILES	HIF activator	Mot1-301 SUMO	ALR inh	PfM18AAP inh
CCC(=O)N(C)CCc1cc2c(c(OC)c1/C=N/Nc1ccc(C(=O)O)cc1)OCO2	0	33	99*	25
CCN(C(=O)CN1CCN(c2ccccc2F)CC1)c1c(N)n(Cc2ccccc2)c(=O)[nH]c1=O	0	3	-13	-6
O=C1CSCN1c1ccc(Cl)cc1	184*	-7	-12	-2
COC(=O)c1c(NC(=O)C2CC=CCC2C(=O)O)sc(C)c1C (centres undefined)	0	-1	-2	12
CCn1nc(NS(=O)(=O)c2ccccc2[N+](=O)[O-])c2cc3cccc(C)c3nc21	0	19	92*	6
Cc1ccc(C)c(-c2cc(C(=O)Nc3cccnc3)c3ccccc3n2)c1	0	-8	-4	1
C=CCn1c(N)c(C(=O)N2CCOCC2)sc1=S	0	1	99*	-1
O=C(Cc1coc2cc(O)ccc12)NNC(=O)c1cccs1	.	17	99*	.
CC1Cc2ccccc2N1C(=O)CN(C)CC(=O)Nc1cccc(F)c1 (centres undefined)	.	-6	-1	.
COc1ccc(S(=O)(=O)Nc2cccc(-c3ccc(N4CCCCCC4)nn3)c2)c(OC)c1	0	10	-6	5
Nc1nnc(SCC(=O)Nc2cc(S(=O)(=O)N3CCOCC3)ccc2Cl)s1	-1	15	-3	-3
Cn1ccnc1SCC(=O)Nc1ccc(Oc2ccccc2)cc1	3	.	99*	7
COc1ccc(/C=N/NC(=O)CCSc2nc3ccccc3s2)cc1OC	0	-1	17	-5
COc1ccc(/C=C2\SC(=O)N(CC(=O)NC3C=CS(=O)(=O)C3)C2=O)cc1 (centres undefined)	0	3	-4	5
CC(C)(C)c1nnc2sc(SCC(=O)c3cccs3)nn2c1=O	1	-11	98*	8
O=C(NNC(=O)c1cc(-c2cccc(Br)c2)nc2ccccc12)c1csc(N2CCOCC2)n1	0	-20	-15	.
Cc1ccc(C(=O)OCC(=O)NC(=O)c2ccccc2)o1	-1	-1	-1	.
COC(=O)n1c(=S)oc2cc(Cl)ccc21	0	-7	96*	5
COc1cccc(-c2nc(SCC(=O)Nc3nc(-c4ccccc4)c(C)s3)[nH]c(=O)c2C#N)c1	0	14	99*	7
CCOC(=O)Oc1ccc2c(=O)c(Oc3cccc(C)c3)coc2c1	1	101	96*	-1
Cc1cc(Oc2ccc(-c3nnc(-c4ccccc4)o3)cc2[N+](=O)[O-])ccc1Cl	0	-10	-8	-3
CCOc1ccc(C(=O)/C=C/c2cc(OC)c(OC)c(OC)c2)cc1	0	20	9	0
O=C(Nc1nc2ccc(SC(F)F)cc2s1)c1ccc(NS(=O)(=O)c2ccc(F)c(F)c2)cc1	1	622*	99*	-1
CCSc1ccc2c(c1)N(CCCN1CCN(C)CC1)c1ccccc1S2	.	-15	97*	.
COC(=O)c1cccc(NC(=O)CC2C(=O)NCCN2C(=O)Nc2cc(C)cc(C)c2)c1 (centres undefined)	0	13	-11	-6
SMILES	HIF activator	Mot1-301 SUMO	ALR inh	PfM18AAP inh
CCc1ccc(N2CC(C)Cn3c2nc2c3c(=O)[nH]c(=O)n2C)cc1 (centres undefined)	-10	-12	3	-4
O=C(c1ccc2c(c1)OCO2)N1CCN(c2ccc(F)cc2)CC1	1	5	97*	-4
COc1cc(/C=N/Nc2nc(C)cc(=O)[nH]2)ccc1O	-2	1	98*	19
CC(C)Cn1c(CCC(N)=O)nnc1SC(C)C(=O)Nc1ccc2c(c1)OCO2 (centres undefined)	.	-8	-4	.
Cc1ccc(NC(=O)CSC2=Nc3ccccc3C3CC=NN23)c(C)c1 (centres undefined)	1	12	7	19
COc1ccc(C(N)CCc2ccco2)cc1 (centres undefined)	0	-11	99*	-1
COc1ccc(CNc2ccc(N3CCOCC3)cc2)cc1	-5	-2	99*	-18
Cc1ccc(/C=C/C(=O)OCC(=O)NC(=O)NCc2ccco2)cc1	.	1	-2	.
CCn1cnc2cc(NCc3ccc(Br)cc3)ccc21	4	-1	86*	-15
S=c1[nH]nc(-c2ccco2)n1/N=C/c1ccc(Cl)cc1	0	103	.	31*
COc1ccc(CCC(=O)NCC(c2ccco2)N2CCc3ccccc32)cc1 (centres undefined)	-1	1	87*	.
Cc1nc2sccn2c(=O)c1S(=O)(=O)N1CCN(c2ccc(F)cc2)CC1	0	-10	95*	0
Cc1ccc(CNC(=O)Cn2c([N+](=O)[O-])cnc2C)cc1	0	-2	-1	0
O=C(c1ccccc1)N1CCN(C(=S)NCc2ccc3c(c2)OCO3)CC1	0	7	-10	2
CC(C)c1ccc(NC2CCCN(C(=O)c3cccc(N4CCNC4=O)c3)C2)cc1 (centres undefined)	0	6	95*	2
CCN(CC)S(=O)(=O)c1ccc(NC(=S)Nc2ccc(F)cc2)cc1	2	-1	-2	-4

High-throughput results deposited in PubChem by several laboratories.
